The values below come from PubChem BioAssay AID652010 (The Scripps Research Institute Molecular Screening Center, 2013).

Out of some 370,000 compounds screened, about 4,100 (1.1%) were called active.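 The calls were made as follows: active = inhibition above the mean over all tested compounds plus 3 SD (cut at about 3.6% in these data); inactive = the rest.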 Only a selection was taken, and actives are over-represented in it overall.

For orientation: inhibition means the relative decrease from the control value, in per cent.

The nature of this experiment: relief of DAX-1 repression of SF-1 activity – cell-based, luminescence, SF-1 (NR5A1), full-length DAX-1, primary screen (AID 652010).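 Also: 0% = DAX-1 cells with DMSO and 100% = cells lacking DAX-1 with DMSO; higher inhibition means more luminescence from relief of DAX-1 repression.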 Conditions: HEK293T StAR-luciferase reporter, SF-1/DAX-1 repression relief; at 6.8 µM; hits give high values. On the technique in general: In a reporter assay the amount or activity of a reporter protein is the signal.
`Cc1ccc(CN2CCCCC(NC(=O)C3CCCCC3)C2=O)cc1` (centres undefined): the inhibition was -1.69% (inactive).

Take `CC(C)(C)NS(=O)(=O)c1ccc(NC(=O)C2CCCO2)cc1` (centres undefined): the inhibition was -0.07% (inactive). Consider `COc1cccc(C(=O)Nc2cc3c(cc2Br)OCCCO3)c1`, for which the inhibition was 2.47% (inactive). `C=CCN1C(=O)[C@@H](CC(=O)N2CCN(C(=O)c3ccco3)CC2)[C@]2(C(=O)OC)CCCCC=C12`: the inhibition is 0.15% (inactive). Take `O=C(NCC1(N2CCCCC2)CCCCC1)c1cccc(S(=O)(=O)Nc2ccccc2Cl)c1`: the inhibition is 3.28% (inactive). `O=C(NCC1COc2ccccc2O1)c1ccc(NC(=O)c2cc(F)ccc2F)cc1` (centres undefined): the inhibition is -1.54% (inactive). On to `CCCCNC(=O)C[C@@H]1C(=O)N(CCc2ccc(Cl)cc2)C2=CCCC[C@]21C(=O)OCC`, for which the inhibition is -1.99% (inactive).

As to `Cc1sc2ncnc(N3CCC(C(=O)Nc4nc5ccc(Cl)cc5s4)CC3)c2c1C`, the inhibition is 4.32% (active). Take `C=CCN1C(C(=O)OC)CN(Cc2cn(Cc3ccccc3)nn2)CCS1(=O)=O` (centres undefined): the inhibition was -0.18% (inactive). The value for `C/C(=N/NC(=O)c1ccn(C)n1)c1ccncc1` was -0.02% (inactive).

Turning to `COC(=O)[C@]1(C#N)CC(=O)N(CC2CCCCC2)[C@@H]1c1ccccc1`, the inhibition was 1.2% (inactive). On to `CCCS(=O)(=O)N1CCC(C(=O)NCCc2ccc(OC)c(OC)c2)CC1`, for which the inhibition was 0.15% (inactive). Regarding `COc1ccc(CNC(=O)c2cc(C(=O)C3CC3)c[nH]2)cc1`, the inhibition was -2.24% (inactive). With `COc1ccc(C(=O)CSc2nnc(-c3cnccn3)n2-c2ccc(C)cc2)cc1` the figure was 0.38% (inactive); with `Cc1ccc(C(=O)Nc2ccc(C)c(S(=O)(=O)N(C)C)c2)s1`, 4.23% (active); with `CN1CCN(CCNC(=O)Nc2ccccc2[N+](=O)[O-])CC1`, -0.08% (inactive). For `COc1ccc(/C=C/C(=O)OCC(=O)N2CCN(S(=O)(=O)c3ccc(C)cc3C)CC2)cc1OC`, the inhibition was -1.45% (inactive).

As for `COc1ccc(NC(=O)c2ccc(OC)cc2)cc1`, the inhibition was 4.59% (active). As to `Cc1nc2ccc(S(=O)(=O)N(C)CC(=O)NC(C)c3ccccc3)cc2s1` (centres undefined), the inhibition was -0.1% (inactive).

Consider `O=C(CSc1nnc(CNC(=O)c2ccc(F)cc2)o1)Nc1ccc2c(c1)OCO2`, for which the inhibition was -1.07% (inactive). Take `CC(=O)Nc1ccc(OC[C@@H](O)CN2CCC(C(O)(c3ccccc3)c3ccccc3)CC2)cc1`: the inhibition is 0.02% (inactive). For `Cc1[nH]nc2c1C(c1ccc(Br)cc1)NC2=O` (centres undefined), the inhibition is -0.04% (inactive). For `CC(=NNC(N)=O)c1ccc(Cl)c(-n2cccc2)c1`, the inhibition is -0.18% (inactive). The value for `Cc1ccc(-c2nc3c(C)cc(Br)cn3c2Cc2ccccc2)cc1` was -0.26% (inactive); that for `Cc1ccsc1C(=O)NCCc1ccco1` was 4.3% (active); that for `Nn1c(SCC(=O)Nc2cccc3ccccc23)nnc1-c1cc(-c2ccc(F)cc2)n[nH]1` was -0.54% (inactive).

With `O=C(CNC(=O)c1ccc2ccccc2c1)Nc1ncccc1O`, the inhibition is 1.3% (inactive). With `CC(C)CNS(=O)(=O)CC1NCCc2ccccc21` (centres undefined) the figure was -0.78% (inactive); with `Cc1ccc2nc(-c3ccccc3)c(CC3CCCCC3)n2c1`, 3.67% (active). On to `Cn1nc(C(C)(C)C)c(NC(=O)c2sccc2Cl)c1C(C)(C)C`, for which the inhibition was -0.4% (inactive). In the case of `COc1ccc(C(CNC(=O)c2cc(S(=O)(=O)Nc3cccc(C)c3)ccc2C)N2CCCC2)cc1` (centres undefined), the inhibition was 4.48% (active). With `COc1ccccc1CCNC(=O)C1CCN(c2nc(C)cc(C)n2)CC1` the figure was -0.06% (inactive); with `CC(C)(CNC(=O)c1ccc(Cl)c(S(=O)(=O)N2CCc3ccccc3C2)c1)N1CCOCC1`, -2.85% (inactive). As for `N/C(=N\OC(=O)Cc1ccc([N+](=O)[O-])cc1)c1ccccn1`, the inhibition was 0.83% (inactive). In the case of `COc1ccc(CCNC(=O)COC(=O)Cc2cccc(F)c2)cc1`, the inhibition was 2.2% (inactive). With `C#CCCN([C@H](C(=O)OC)C(C)C)S(=O)(=O)c1ccc(F)cc1Br` the figure was -0.77% (inactive); with `Cc1ccc(C2=CCN(C)C(=O)N2c2ccc(Cl)cc2)cc1`, -0.53% (inactive); with `COc1ccc([C@H]2OC(=O)C[C@H]2C(=O)N2CCN(c3ccccc3F)CC2)cc1OC`, 0.35% (inactive).

For `CC(C)(C)C(c1nc2ccccc2[nH]1)n1c(Cc2csc3ccccc23)nc2ccccc21` (centres undefined), the inhibition was 0.83% (inactive). For `O=C(CSc1cccc[n+]1[O-])NCCCc1ccccc1`, the inhibition is -0.54% (inactive).

For `CCOC(=O)Cn1c2c(n(-c3ccc(F)cc3)c1=O)C=C(c1ccccc1)[C@@H](C)C(C(=O)N(C)C1CCCCC1)=C2`, the inhibition was -1.69% (inactive). Take `CCN(CC(=O)Nc1c(F)cccc1F)C(=O)c1cnc(C)cn1`: the inhibition was 4.81% (active).

Turning to `O=C(Nc1cccc(F)c1)c1coc(=O)c(Br)c1`, the inhibition was 0.24% (inactive). Regarding `CCOc1ccccc1NC(=O)CCc1nnc2ccc(NCc3ccco3)nn12`, the inhibition was -0.55% (inactive). On to `CN(C)CCN(C(=O)CN1C(=O)c2ccccc2C1=O)c1nc2cc3c(cc2s1)OCCO3`, for which the inhibition was 4.33% (active). Take `CC1CCN(C(=S)c2ccc(-c3ccc(Cl)cc3Cl)o2)CC1`: the inhibition was 0.67% (inactive). In the case of `Cc1cccc(NC(=O)/C=C/c2ccc3c(c2)OCO3)n1`, the inhibition was 5.26% (active). For `Cc1ccc(-c2nc3ccc(Cl)cn3c2Cc2ccccc2)cc1`, the inhibition is 4.09% (active).

In the case of `CC(=O)c1cc(C#N)c(SCC(=O)Nc2nccs2)nc1C`, the inhibition is 0.62% (inactive). As for `COc1ccc2nc(-c3ccccn3)ccc2c1`, the inhibition was 15.7% (active). In the case of `COc1cccc(Nc2nnc(SCC(=O)N3CC(C)OC(C)C3)s2)c1` (centres undefined), the inhibition is 0.08% (inactive). As for `Cc1ccc(NNC(=O)C2CCC2)cc1C`, the inhibition was 0.22% (inactive). With `CC(OC(=O)CNC(=O)c1ccco1)C(=O)Nc1ccc(Cl)cn1` (centres undefined) the figure was -0.16% (inactive); with `CC(C)c1cc(C(=O)N/N=C/c2ccoc2)c(O)c(C(C)C)c1`, -0.83% (inactive). In the case of `Cc1ccccc1CS(=O)(=O)Cc1ccc(C(=O)Nc2ccc(Cl)cc2)o1`, the inhibition is -3.88% (inactive). For `C=C(C)C1CC23C(=O)C4(C(=O)c5ccccc5)C[C@@]5(C)CCC(CC2C1(C)C)(C4=O)C35OC` (some centres undefined), the inhibition is -0.55% (inactive). Consider `CC(OC(=O)Cc1ccc(F)cc1)C(=O)N1CCc2ccccc21` (centres undefined), for which the inhibition is 0.95% (inactive).

As to `COCCCNC(=O)c1ccc(CNS(=O)(=O)c2ccc(NC(C)=O)cc2)cc1`, the inhibition was -0.22% (inactive). The value for `COc1cccc(N2CCN(CC(=O)N(C)Cc3ccc(F)cc3)CC2)c1` was -0.23% (inactive); that for `CC(C)(C)NS(=O)(=O)NC(=O)C1=C(N2CCCC2)COC1=O` was 0.57% (inactive). The value for `COc1ccc(CN2CCCC(C(=O)c3ccc(Cl)cc3)C2)cc1Cn1cncn1` (centres undefined) was 0.63% (inactive). On to `COc1ccc(-c2onc(C)c2-c2ccc3c(c2)OCCO3)c(O)c1`, for which the inhibition was -0.75% (inactive).

Take `COC(=O)C1C(=O)c2c([nH]c(C(=O)OCCSC)c2C)CC1C` (centres undefined): the inhibition was 5.6% (active). For `COc1ccc(C(=O)Nc2ccc(-n3nncc3C(C)(C)C)cc2)cc1`, the inhibition was -0.32% (inactive). For `O=C1/C(=C\Nc2ccccc2)CCN1c1ncccn1`, the inhibition was 0.43% (inactive). Take `CNC(=S)N1N=C(c2ccccc2)CC1c1ccc(Br)cc1` (centres undefined): the inhibition is -0.46% (inactive). Regarding `Brc1ccc2nc(N3CCCC3)sc2c1`, the inhibition was 7.95% (active). With `COc1cc(OC)cc(-c2cc3ccc(F)cc3cn2)c1`, the inhibition was 1.37% (inactive). Turning to `Cc1ccc(NC(=O)c2cc(C)nn2-c2ccccc2)c(C)c1`, the inhibition is -0.54% (inactive). As to `Cn1c(-c2ccccc2)c[n+]2c1CCCCC2`, the inhibition is 0.1% (inactive). The value for `O=C(NCc1ccccc1Cl)C1CCCN1S(=O)(=O)c1ccc(F)cc1` (centres undefined) was -0.27% (inactive).

With `O=C(c1cc2sccc2n1Cc1ccc(F)cc1)N1CCc2ccccc21`, the inhibition is -0.14% (inactive).

For the compound `COC(=O)C1CN(CC(C)C)CCS(=O)(=O)N1Cc1ccc(F)cc1` (centres undefined), the inhibition is -0.94% (inactive). Take `S=C(NN=Cc1ccccn1)Nc1ccccn1`: the inhibition is 3.77% (active).

Turning to `O=C(Nc1ccc(N2CCN(C(=O)c3ccccc3)CC2)c(Cl)c1)c1cccnc1`, the inhibition is -1.45% (inactive).

On to `O=C(O)c1cccc(N=NN2CCCCCC2)c1`, for which the inhibition was 6.35% (active). With `Cc1nn2c(c1-c1ccccc1)N=C(c1ccco1)CC2c1ccccc1` (centres undefined) the figure was -0.86% (inactive); with `O=C(NC1CCC1)c1ccc(C#CC2CC2)cn1`, 3.08% (inactive). In the case of `CCOc1ccc(NC(=O)COc2ccc(S(=O)(=O)N3CCCC3)cc2)cc1`, the inhibition is -0.61% (inactive). The value for `Cc1ccc(/C=N/NC(=O)COc2ccccc2-c2ccccc2)cc1` was 4.21% (active). With `CC(C)(C)NC(=O)Cn1cnc2cc([N+](=O)[O-])ccc2c1=O` the figure was 0.18% (inactive). With `Cc1ccc(C)c(NC(=O)CCS(=O)(=O)c2ccccc2)c1`, the inhibition was 0.88% (inactive).

Turning to `Cc1cccc(-n2c(O)c(C=Nc3ccccc3N)c(=O)[nH]c2=O)c1`, the inhibition was 3.64% (active). On to `O=C(c1cnn(-c2ccc(Cl)cc2)c1)c1ccccc1O`, for which the inhibition was 6.14% (active). For `O=C(NCc1ccc(F)cc1)c1cc(C2CCCCN2C(=O)c2ccccn2)on1` (centres undefined), the inhibition is -1.23% (inactive).

`Cc1ccc(OCCCC(=O)Nc2ccc3c(c2)OCCO3)cc1`: the inhibition was -0.75% (inactive). For `Cc1ccc(C)c(-n2ccnc2SCC(N)=O)c1`, the inhibition was -0.07% (inactive).

Turning to `Cc1ccccc1NC(=O)Cn1nnc(-c2ccccc2F)n1`, the inhibition is -0.11% (inactive). For the compound `Cc1ccccc1N1CCN(CC(=O)NCc2ccc(Cl)cc2)CC1`, the inhibition is -0.26% (inactive).
